# CHRM1 antagonist = blocks human M1 muscarinic receptor. P11229. CHO-K1 hM1, Fluo-8 calcium fluorescence, ACh EC80 antagonist. inhibition, % at 3 µM. 360,000 tested, 1.3% active;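 active = percent inhibition above its own plate's cutoff, namely the mean of that plate's compound wells plus 3 SD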;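 also: peak over basal fluorescence ratio during 140 s after agonist addition; 0% = ACh EC80 plus DMSO and 100% = DMSO alone without agonist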
# Target sequence (P11229 whole entry, looked up): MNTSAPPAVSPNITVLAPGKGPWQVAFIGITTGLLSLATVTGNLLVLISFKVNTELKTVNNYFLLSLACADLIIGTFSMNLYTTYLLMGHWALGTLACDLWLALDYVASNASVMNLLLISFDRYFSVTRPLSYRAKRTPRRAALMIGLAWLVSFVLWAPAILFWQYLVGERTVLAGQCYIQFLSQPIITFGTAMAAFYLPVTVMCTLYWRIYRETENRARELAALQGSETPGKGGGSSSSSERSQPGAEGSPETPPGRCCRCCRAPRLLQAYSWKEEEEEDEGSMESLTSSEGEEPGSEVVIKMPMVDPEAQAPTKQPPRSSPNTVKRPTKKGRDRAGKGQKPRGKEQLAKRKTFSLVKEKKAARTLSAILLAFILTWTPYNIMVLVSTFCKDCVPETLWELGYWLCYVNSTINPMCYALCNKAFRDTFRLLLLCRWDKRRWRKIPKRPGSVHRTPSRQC
# M1 PAM = human CHRM1 positive allosteric modulation. P11229. CHO-K1 hM1, Fluo-8 calcium fluorescence, ACh EC20; 0% = ACh EC20, 100% = maximal ACh. activation, % at 3 µM. 360,000 tested, 0.088% active; in the data active = activation above about 19%, passing the limit was not always enough
# CHO-K1 Ca antag = counter-screen for M1 antagonists: effect in parental CHO-K1 cells | inhibition, % at 3 µM | 360,000 tested, 0.6% active | AID 602250 | ATP-induced calcium, Fluo-8 fluorescence;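 active = inhibition above a per-plate cutoff, the plate's mean sample inhibition plus 3 SD, cut at about 24% in these data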;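 also: 0% = DMSO plus EC80 ATP and 100% = DMSO alone without ATP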
# M1 PAM parental = nonselective activator or artifact in parental CHO-K1 calcium assay; activation, % at 3 µM; ATP EC20, Fluo-8 calcium fluorescence; 0% at ATP EC20, 100% at ATP max; 360,000 tested, 0.02% active; AID 602247;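 active = activation above the run cutoff, the mean activation of all test compounds plus 3 SD, cut at about 40% in these data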;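 also: peak over basal fluorescence ratio in a 140 s read after ATP addition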
# M1 ag = activates human CHRM1 receptor | CHO-K1 hM1, Fluo-8 calcium fluorescence, agonist mode; 0% DMSO, 100% acetylcholine EC100 | 360,000 tested, 0.33% active | activation, % at 3 µM | P11229;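 active = activation above the run's mean compound activation plus 3 SD, cut at about 16% in these data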;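 also: peak over basal fluorescence ratio within a 140 s kinetic read after compound addition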
# CHO-K1 Ca ag = M1 agonist counterscreen hit in parental CHO-K1 cells; 360,000 tested, 0.48% active; activation, % at 3 µM; Fluo-8 calcium fluorescence; scaled to maximal ATP response, vehicle zero; in the data active = activation above about 15%;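 also: untransfected CHO-K1 host cells lacking M1 receptor as counterscreen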
# Active calls of the source: *; x = no result shown. Shown are actives, neighbours in structure and some others; about 2.4% of the full set was active somewhere.
SMILES,CHRM1 antagonist,M1 PAM,CHO-K1 Ca antag,M1 PAM parental,M1 ag,CHO-K1 Ca ag
O=C(NNC(=S)NC(=O)C12CC3CC(CC(C3)C1)C2)c1ccncc1,15,-23,2,-5,58*,46*
CC1=C(C(=O)N(C(C)C)C(C)C)CC(CC(=O)NCc2cccc3ccccc23)C(=O)N1Cc1ccc(F)cc1 (stereo not given),-23,1,-11,7,-4,0
CC(C)=CCc1cc(-c2oc3cc(O)cc(O)c3c(=O)c2O)ccc1O,5,2,0,-9,-13,1
c1ccc(NCn2cncn2)nc1,-7,4,28*,-2,0,0
CC(=O)c1ccc(OCCCC(=O)NCC(c2ccco2)N(C)C)cc1 (stereo not given),0,0,25*,-8,-5,0
CSc1nc(Cc2ccccc2)nc2ccccc12,10,-2,24*,-5,-6,-1
CCCCNC(=S)Nc1ccc(OC)nc1,4,1,-5,-1,2,0
COc1ccc(C(=O)NCC(c2cccs2)N2CCc3ccccc32)c(OC)c1 (stereo not given),-4,-4,-32,58*,-2,5
CCOc1cccc(-c2c(C(=O)N/N=C/c3ccncc3)nnn2-c2nonc2N)c1,-12,6,3,4,3,1
O=C(NCc1cc(C(F)(F)F)ccc1Cl)c1cccc2c1C(=O)c1ccc(N3CCC(N4CCCCC4)CC3)cc1S2(=O)=O,32*,-28,10,7,-2,9
Cc1ccc2nc3n(c(=O)c2c1)CCCCC3,19*,-19,-5,8,-8,0
O=C(COC(=O)c1c2c(nc3ccccc13)CCN(Cc1ccccc1)C2)Nc1c(F)cccc1F,36*,-13,2,4,-2,6
Cc1cn([C@H]2C[C@H](O)[C@@H](CNCc3ccc(CN(C)S(C)(=O)=O)o3)O2)c(=O)[nH]c1=O,-7,0,-4,13,-4,1
CN(C)c1ccc(-c2nn3c(C4CCCCC4)nnc3s2)cc1,0,4,30*,-7,-6,0
Cc1ccccc1CN1CCN(CC(=O)NCCCN2CCN(c3ccc(F)cc3)CC2)C1=O,0,-2,29*,-6,0,1
O=C(NCC(c1ccco1)N1CCCC1)c1ccccc1Sc1ccc(C(F)(F)F)cc1[N+](=O)[O-] (stereo not given),95*,-28,0,2,-8,1
O=C(Nc1cccc(-c2nc3ccccc3[nH]2)c1)c1cccc(NC(=O)c2ccco2)c1,37*,-14,-31,8,-3,8
CCCOc1ccc(C(=O)NNC(=S)NC(=O)c2cccs2)cc1,78*,-25,44*,-29,92*,87*
O=[N+]([O-])c1ccccc1S(=O)(=O)N1CCCC(C(F)(F)F)C1 (stereo not given),-12,16,8,10,-1,0
COc1ccc(CCCNC(=O)C2(C)Cc3c(-c4ccc(C(N)=O)cc4)ccnc3O2)cc1 (stereo not given),-3,-3,15,-11,7,4
Cc1cc2ccccc2n1CCNC(=O)C(C)(C)C,33*,-14,8,-5,-4,1
Cc1cccc(C)c1Nc1nc2ccccc2o1,9,-7,25*,-6,-4,0
Cc1ccccc1C1c2[nH]c3ccccc3c2CCN1CCCn1cccn1 (stereo not given),91*,-23,-15,23,-7,1
O=C(Nc1cc(Cl)cc(Cl)c1)c1cccc(OC(F)F)c1,23,-15,27*,-10,-4,1
CC(=O)c1c(C)n(CC(=O)NCc2ccco2)c2ccccc12,35*,-9,-27,2,-3,2
SMILES,CHRM1 antagonist,M1 PAM,CHO-K1 Ca antag,M1 PAM parental,M1 ag,CHO-K1 Ca ag
CC(CC(=O)N1CCN(c2cccc(Cl)c2)CC1)S(=O)(=O)c1ccc2c(c1)NC(=O)CO2 (stereo not given),66*,-21,0,-15,4,3
O=C(NCc1cc(C(F)(F)F)ccc1Cl)c1cccc2c1C(=O)c1ccc(N3CCCCC3)cc1S2(=O)=O,-7,10,-10,21,-2,0
CCN(CC)C(=O)C1CCCN(C(=O)CCn2nnnc2CN2CCOCC2)C1 (stereo not given),-14,9,1,0,-3,0
COc1ccc(C(=O)CCc2ccccc2)c(O)c1,20,-11,29*,-27,-3,2
O=Cc1ccccc1OCCOc1ccccc1C=O,82*,-34,4,-4,-14,7
CCOc1cc(/C=C2/SC(=O)N(CC(=O)N3CCc4ccccc4C3)C2=O)ccc1OCC(=O)O,-13,19*,2,8,2,-1
CC1(C)OC(=O)C2=C(C[C@@H](CCc3ccccc3)O[C@H]2CCc2cccc(Cl)c2)O1,x,x,-16,-2,x,0
CCOC(=O)c1c(C)[nH]c(N=Nc2cccc(OC)c2)c1C,-12,9,-15,8,-8,0
NNC(=O)c1cnn(-c2ccccc2)c1-n1cccc1,-3,3,-9,13,-3,0
CC1(C)CC(=O)C2=C(C1)OC1=C(C2)C(=O)CC(C)(C)C1,-4,-4,-5,14,-10,0
CC1CCN(C2=C(NS(=O)(=O)c3ccc(Cl)cc3)C(=O)c3ccccc3C2=O)CC1,-3,4,-6,21,-9,0
O=C(COC(=O)c1ccc(S(=O)(=O)N2CCCC2)cc1)Nc1cccc(Br)c1,29*,-17,-5,-17,-4,2
COc1ccc(-c2ccc(SCC(=O)Nc3nccs3)nn2)cc1OC,35*,-12,2,-12,-1,4
CC(c1ccc(O)cc1)(c1ccc(O)cc1)c1ccc(CCBr)cc1,1,1,6,-7,10,18*
Cc1cc2oc(=O)cc(CN3CCOCC3)c2c(C)c1Cl,-12,12,-18,11,-1,0
COc1cc(/C=C/C(=O)NC(=O)c2ccccc2O)ccc1O,-5,8,-7,1,-2,1
O=C(O)c1ccc(S(=O)(=O)NC2CCCc3ccccc32)cc1 (stereo not given),-6,4,-10,9,0,0
CCC1(c2ccccc2)NC(=O)N(CC(=O)Nc2ccccc2N2CCCCC2)C1=O (stereo not given),8,0,12,8,37*,38*
CCc1nc2ccc(C(=O)NCCCn3ccnc3)cn2c1N(CC)C(=O)NCCc1ccccc1,-11,5,-2,6,-4,0
CCOc1ccc(NC(=S)N2CCN(S(C)(=O)=O)CC2)cc1,4,5,-8,17,-3,1
